Assay results published in PubChem BioAssay AID504466 (National Center for Advancing Translational Sciences (NCATS), 2011).
The whole screen tested about 330,000 compounds, of which about 4,200 (1.3%) were called active. Another 6% or so got no clear call; they are omitted. The list comes from a sample in which actives are over-represented; it also holds similar structures and randomly drawn compounds. Entries that show only a call come without a potency. A number with no mark means an inactive call. The call rests on the fitted dose curve; in most records, active means well fitted activation curve with a large enough effect; inconclusive means small, poorly fitted or top-dose-only effect; inactive means no such curve, though single readings can be large or run the other way.

experiment: qHTS screen for small molecules that induce genotoxicity in human embryonic kidney (HEK293T) cells expressing luciferase-tagged ELG1; conditions: HEK293T ELG1-luciferase reporter, luminescence, 16 h; series mostly up to 46 µM; further: nearly all actives have a fitted effect of over 60% in size
Method in brief: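 After overnight (16 hr) compound treatment at 37 °C, ELG1-luciferase HEK293T cells were lysed with ONE-Glo; luminescence quantified 30 min later at room temperature.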
Potency means the concentration at half of the fitted maximal effect.

SMILES	Potency	activity change, positive = activation
O=C(Nc1ccc(NC(=O)c2ccc3c(c2)OCO3)cc1)c1cccc(Cl)c1	inactive	
Cc1noc(C)c1S(=O)(=O)N(C)C[C@H]1Oc2c(NC(=O)Nc3ccc4c(c3)OCO4)cccc2C(=O)N([C@H](C)CO)C[C@@H]1C	inactive	
CCOc1ccccc1/C=N/Nc1nc2ccccc2o1	inactive	
COc1ccc(C2=Nn3c(nnc3-c3ccccc3OC)SC2)cc1OC1CCCC1	inactive	
CN=C(Nc1cccc(S(=O)(=O)N2CCOCC2)c1)c1ccccc1	inactive	
O=C(Nc1cccc(S(=O)(=O)N2CCCCC2)c1)c1ccc2c(c1)OCO2	inactive	
O=C(CSc1nnc2n1CCCN2)c1ccccc1	inactive	
Cc1cccc(N2O[C@H]3C=CC2CCCC3)n1	inactive	
O=C(CNC(=O)c1ccccc1)NCC(=O)OCC(=O)c1ccccc1	inactive	
Cc1cc(Cl)c(S(=O)(=O)N(C)C)cc1OCC(N)=O	inactive	
Cc1ccc(-n2c(C)cc(C(=O)CN3C(=O)C(=O)N(C4CCCC4)C3=O)c2C)cc1	inactive	
O=C(NCCCN1CCOCC1)c1cn(-c2ccccc2)nc1-c1ccc(F)cc1	inactive	
COc1ccc2nc(NC(=O)[C@@H]3CCCN3C(=O)c3cccs3)sc2c1	inactive	
O=C(NCc1cccnc1)c1cccc(-c2cc3ccccc3oc2=O)c1	inactive	
Cc1ccc(NS(=O)(=O)c2ccc(C(C)C)cc2)cc1S(=O)(=O)N1CCOCC1	inactive	
O=C(Nc1cc(S(=O)(=O)N2CCOCC2)ccc1N1CCOCC1)c1c(F)cccc1Cl	inactive	
Cn1c(=O)n(C)c2cc(C(=O)Nc3ccc4c(c3)OCO4)ccc21	8.2 µM (active)	
O=C(Nc1ccccc1N1CCN(c2ccccc2)CC1)c1cccc(F)c1	inactive	
O=C(NCCOc1ccccc1)c1ccccc1	1.64 µM (active)	
CCOC(=O)CSc1nnc(NC(=O)c2cccc(S(=O)(=O)N3CCCC3)c2)s1	inactive	
CCCOC(=O)C1=C(C)NC2=C(C(=O)C(C(=O)OC)C(C)C2)C1c1ccc(N(C)C)cc1 (centres undefined)	inactive	
COC(=O)c1c(NC(C)=O)sc(C(=O)Nc2ccccc2OC)c1C	inactive	
COc1cc2ccccc2cc1C(=O)Nc1ccc(N2CCOCC2)cc1	inactive	
CN(C)C(=O)CCc1ccc2c3c([nH]c2c1)[C@]1(CCc2ccccc2)[C@@H](C(=O)N2CCCCC2)C[C@H](CC(=O)NCCC2=CCCCC2)C(=O)N1CC3	inactive	
O=C(CSc1nc2ccccc2c(=O)n1-c1ccccc1F)N1CCOCC1	inactive	

SMILES	Potency	activity change, positive = activation
CCCCSc1nnc(-c2ccc(C)cc2)o1	2.06 µM (active)	
O=C1OC[C@@H]2CCCN2C(=O)[C@H](CC(=O)N(CCO)Cc2ccccc2)C/C=C\CC[C@@H]1Cc1ccc(F)cc1	inactive	
O=C(COC(=O)c1cccc(Cl)c1)NC(=O)NCc1ccccc1	inactive	
C=CC[C@@H](CC(=O)N[C@H](CO)Cc1ccccc1)C(=O)N[C@H](C)COC(=O)[C@@H](CC=C)Cc1ccc(F)cc1	inactive	
COc1ccc(CC(=O)N[C@@H]2c3cc(OC)c(OC)cc3C[C@H]2OCc2ccccc2)cc1	inactive	
Cn1c(=O)n(C)c2cc(NS(=O)(=O)c3ccc(F)cc3)ccc21	18.3 µM (active)	
Cc1cc(C(=O)COC(=O)C2CC2)c(C)n1-c1ccc(F)cc1	2.59 µM (active)	
CN(c1ccccc1)S(=O)(=O)c1ccc(C(=O)N2CCN(c3ccccc3Cl)CC2)cc1	inactive	
O=C(c1ccc(F)cc1)n1c(=S)nc2ccccn21	0.651 µM (active)	
Cc1csc(NC(=O)c2ccc(-c3ccc(Cl)cc3Cl)o2)n1	inactive	
Cc1ccc(S(=O)(=O)Cc2cc(-c3ccc(Cl)cc3)no2)cc1	inactive	
Nc1ncc(-c2cc3ccccc3oc2=O)s1	2.59 µM (active)	
COc1ccc(-n2nnnc2CNC(=O)c2ccc3ccccc3c2)cc1	inactive	
COc1cc(NC(=O)COC(=O)c2cc(S(=O)(=O)N3CCOCC3)ccc2F)cc(OC)c1	inactive	
COc1ccc2oc(=O)c(C(=O)N3CCCc4ccccc43)cc2c1	inactive	
COc1ccc(CNC(=O)COC(=O)c2sccc2C)cc1OC	inactive	
Cc1noc(C)c1NC(=O)Nc1ccc2c(c1)C(=O)N([C@H](C)CO)C[C@H](C)[C@@H](CN(C)S(=O)(=O)c1cn(C)cn1)O2	inactive	
COc1cc(C2CC(=O)Oc3cc(OC)c(OC)c(OC)c32)cc(OC)c1OC (centres undefined)	inactive	
Cc1cccc(NC(=O)COc2ccccc2C)n1	18.4 µM (active)	
Cc1cc(C(=O)NCCc2ccc(Cl)cc2)n(-c2ccccc2)n1	inactive	
CN(C(=O)c1cccc(NC(=O)C2CCN(C(=O)OC(C)(C)C)CC2)c1)C1CCC1	inactive	
Cc1ccc2nc(-c3ccc(NC(=O)CN(C)S(=O)(=O)c4ccccc4)cc3)sc2c1	5.8 µM (active)	
Cc1cc(NC(=O)CN2C(=O)NC(CC(C)C)C2=O)no1 (centres undefined)	inactive	
COc1cc(/C=N/O)ccc1OCc1ccc([N+](=O)[O-])cc1	9.2 µM (active)	
CCCCOc1ccc(-c2nnc(-c3ccco3)o2)cc1	3.66 µM (active)	

SMILES	Potency	activity change, positive = activation
Clc1ccc2nc(CSc3ccccc3)cn2c1	0.82 µM (active)	
CCCSc1nc2sc3c(c2c(=O)n1-c1ccc(OC)cc1)CCN(C)C3	inactive	
O=C(COc1cccnc1[N+](=O)[O-])Nc1ccc(Cl)cc1F	inactive	
COc1ccccc1OCC(=O)O/N=C(\N)c1ccccn1	9.2 µM (active)	
O=C(COC(=O)c1ccc(Br)o1)NC12CC3CC(CC(C3)C1)C2	inactive	
O=C(Nn1cnc2ccccc2c1=O)c1ccccc1	inactive	
O=C(Nc1ccccc1)c1ccc2c(c1)OCO2	9.2 µM (active)	
CCOc1cccc(=O)c2c(C)n(CC3CCCO3)c(C)c12 (centres undefined)	inactive	
C/C(=N\NC(=O)OC(C)(C)C)c1ccc[nH]1	14.6 µM (active)	
O=C(Nc1cc(C(F)(F)F)ccc1Cl)c1cc2nc3c(c(C(F)(F)F)n2n1)CCCC3	8.2 µM (active)	
O=C(COC(=O)c1ccccn1)NNC(=O)c1ccc(Br)cc1	inactive	
Cc1cc(NC(=O)c2ccco2)c(=O)n(Cc2c(F)cccc2Cl)c1	inactive	
Cc1nn(C)cc1N1C(=O)c2cccc3c(N)ccc(c23)C1=O	inactive	
COc1ccc2[nH]c3c(c2c1)CCN1C(=O)C(CC(=O)NCCCN(C)C)C[C@H](C(=O)N2CCOCC2)[C@@]31CCC1CCCC1 (some centres undefined)	inactive	
Cc1ccc(C(=O)CSc2ccccc2C(=O)O)cc1		12.5% [at 9.26 µM]
COc1ccc(-c2noc(CNC(=O)C(C)Oc3ccccc3)n2)cc1 (centres undefined)	inactive	
Cc1ccc(C2(C)NC(=O)N(CC(=O)N3CC(=O)Nc4ccccc43)C2=O)cc1 (centres undefined)	inactive	
Cc1cccc(C)c1Nc1nnc(SCC(=O)NCCCN2CCCC2=O)s1	inactive	
CCOc1ccc(C(=O)Nc2ccncc2)cc1	inactive	
COc1cc(/C=C2\Oc3ccc(C#Cc4ccc(O)cc4)cc3C2=O)cc(OC)c1	inactive	
O=c1c2c(nc3n1CCCCC3)sc1c(O)cccc12	2.06 µM (active)	
COC(=O)[C@]1(C)N[C@H](CN(C)C(=O)c2ccc(C(C)(C)C)cc2)[C@@H]2C(=O)N(C)C(=O)[C@@H]21	inactive	
CCSc1ccccc1C(=O)Nc1ccc2c(c1)OCO2	inactive	
O=C(c1cc(-c2ccc(O)cc2)on1)N1CCCc2ccccc21	inactive	
O=S(=O)(Nc1ncnc2sccc12)c1cccc(F)c1	inactive	

SMILES	Potency	activity change, positive = activation
CNC[C@H]1Oc2c(NC(=O)C3CCCCC3)cccc2C(=O)N([C@H](C)CO)C[C@@H]1C	inactive	
O=C(CN1C(=O)NC2(CCOc3ccccc32)C1=O)Nc1cccc([N+](=O)[O-])c1 (centres undefined)	inactive	
CCN(C(=O)CSc1cccc[n+]1[O-])c1ccccc1	inactive	
COC(=O)C1CCN(C(=O)COC(=O)c2cc(S(=O)(=O)N3CCOCC3)ccc2C)CC1	inactive	
O=C(COC(=O)COc1cccc(F)c1)NCC1CCCCC1	inactive	
NC[C@H](Cc1ccccc1)NCCc1cc(C(F)(F)F)cc(C(F)(F)F)c1	inactive	
CC(=O)Nc1ccc(NC(=O)COC(=O)C2CCC(C(C)(C)C)CC2)cc1 (centres undefined)	inactive	
COc1ccccc1N1CCN(C(=O)CSc2ncnc3c2cnn3-c2ccc(C)c(C)c2)CC1	inactive	
O=C(COC(=O)COc1ccccc1F)Nc1cccc(S(=O)(=O)N2CCCCC2)c1	inactive	
CSCC[C@H](NC(=O)OC(C)(C)C)C(=O)N/N=C/c1cc2ccc(C)cc2nc1Cl	inactive	
Cc1ccc(NC(=O)CN(C)C(=O)c2ccc(Cl)c(S(=O)(=O)NCc3ccco3)c2)cc1	inactive	
O=C(COC(=O)c1ccc2c(c1)OCCO2)NCc1ccccc1Cl	inactive	
Cc1c(Cl)cnc(NC(=O)COC(=O)C2CCCC2)c1Cl	inactive	
COc1cc(C(=O)OCc2ccc([N+](=O)[O-])cc2)cc(OC)c1OC	inactive	
CC(C)(C)OC(=O)C[C@@H]1C/C=C\C[C@H](CC(=O)N[C@@H](CO)Cc2ccccc2)C(=O)N[C@H](Cc2ccccc2)COC1=O	inactive	
CS(=O)(=O)N1CCC(C(=O)N2CCN(c3ccccc3)CC2)CC1	inactive	
Cc1ccc(S(=O)(=O)Nc2ccc(F)c(S(=O)(=O)N3CCOCC3)c2)cc1	inactive	
O=C(CNC(=O)c1ccccc1F)c1ccc(Br)cc1	5.17 µM (active)	
Cc1ccc(NC(=O)c2cc(-c3ccccc3O)n[nH]2)cc1C	inactive	
Cc1ccn2cc(-c3nonc3C)cc2c1	23.1 µM (active)	
C1=C(CCNc2ncnc3c2cnn3-c2ccccc2)CCCC1	2.31 µM (active)	
C=CCC[C@H](Cc1ccc(F)cc1)C(=O)OC[C@@H](Cc1c[nH]c2ccccc12)NC(=O)[C@H](CC=C)CC(=O)N[C@H](CO)Cc1ccccc1	inactive	
COc1ccccc1Nc1ncnc2c1oc1ccccc12	14.6 µM (active)	
Cc1ccc(-c2noc(-c3ccccc3C(=O)NCC3CCCO3)n2)cc1 (centres undefined)	inactive	
